Screening data from PubChem.
Most compounds without a hit are left out; they make up all but 0.5% or so of the library.
E coli growth-1: counter-screen for AddAB inhibitors: E. coli growth inhibition; E. coli V3065 growth, OD600 absorbance, 18 h; inhibition, % at 11.9 µM; 330,000 compounds, 0.27% hits;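 active = inhibition above the campaign's mean inhibition across all tested compounds plus 3 SD, cut at about 9.9% in these data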;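 note: uninfected addAB+ strain grown without phage in ampicillin broth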
AddAB inh: less growth of phage-infected E. coli with AddAB; E. coli expressing H. pylori AddAB, absorbance growth; inhibition, % at 11.9 µM; 330,000 compounds, 0.29% hits; AID 435030; in the data active = inhibition above about 12%
phage Ecoli inh: E. coli growth loss with phage present; 360,000 compounds, 0.26% hits; growth absorbance; inhibition, % at 11.9 µM; AID 651602; in the data active = inhibition above about 11%
E coli growth-2: E. coli growth inhibition | Escherichia coli growth, OD600, 23 h; stronger effect = lower value | OD600 absorbance (concentration not given with the values) | 330,000 compounds, 0.21% hits;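 active = OD600 absorbance below the run mean of sample wells minus 3.6 SD, in any replicate, cut at about 0.56 in these data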
Tat export inh: inhibitors of E. coli Tat protein transport. E. coli MC4100 TorA-mCherry Tat export, fluorescence. inhibition, % at 10 µM. 340,000 compounds, 0.036% hits. AID 488895;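 active = mean replicate inhibition at least 50% and at least half of replicates individually reaching 50%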;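 note: exported cargo escapes ClpAP degradation while cytoplasmic cargo is degraded and loses fluorescence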
Numbers stand for hits; . = inactive; ? = inconclusive; / = no result given; ! = not active in a repeat.

SMILES	E coli growth-1	AddAB inh	phage Ecoli inh	E coli growth-2	Tat export inh
Cc1ccc(Nc2nc(N)c3ccccc3n2)cc1Cl	.	.	.	0.44	.
COc1ccc2[nH]c(C)c(CCN3C(=O)C4CC=CCC4C3=O)c2c1 (stereo unspecified)	.	.	.	.	.
Cc1cc(C)c(S(=O)(=O)N/N=C/c2ccc([N+](=O)[O-])o2)c(C)c1	/	/	.	/	.
Cc1onc(-c2ccccc2Cl)c1C(=O)NN=C(N)COc1ccc(Cl)cc1	/	/	/	.	/
O=C(O)COc1ccccc1C=NNC(=O)CNC(=O)c1ccc(F)cc1	/	/	/	.	/
C=CC1=C(C(=O)O)N2C(=O)C(NC(=O)C(=NOCC(=O)O)c3csc(N)n3)C2SC1 (stereo unspecified)	/	/	/	0.0625	/
O=C(NN1C(=O)c2ccccc2NC1c1ccc([N+](=O)[O-])o1)c1ccc(Br)cc1 (stereo unspecified)	.	.	.	.	.
CCn1cc(C(=O)OCC(=O)Nc2c(C)cccc2C)c(=O)c2ccc(C)nc21	.	.	.	0.489	.
CCc1ccc2c(COC(=O)C3CC(=O)N(CCc4ccccc4)C3)cc(=O)oc2c1 (stereo unspecified)	/	/	.	.	62.9
CN(C)CCCNC(=O)c1ccc(-c2cc(O)c3ncccc3c2)cc1	.	.	.	.	.
CSc1nc2cc(Oc3cccc(Cl)c3Cl)c(Cl)cc2[nH]1	.	.	.	0.46	.
O=C(NC(=Nc1nc2ccccc2o1)NC(=O)c1ccccc1)c1ccccc1	.	.	.	.	.
Cc1cccc(NC(=O)c2nc[nH]c2C(=O)NC(CC(C)C)C(=O)OC(C)(C)C)c1 (stereo unspecified)	/	/	/	.	/
CC(=O)N(C(C)=O)c1nc(-c2ccccc2)cn1N=Cc1cccc([N+](=O)[O-])c1	/	/	/	.	/
ON=C(Cc1cscn1)c1ccc(O)cc1O	/	/	/	.	/
Cc1cn(C2CC(N=[N+]=[N-])C(CO)O2)c(=O)[nH]c1=O (stereo unspecified)	/	/	/	0.062	/
Cc1ccc(S(=O)(=O)NN=Cc2ccc([N+](=O)[O-])o2)cc1C	/	/	/	0.48	/
O=S(=O)(Nc1nccs1)c1ccc(Br)cc1	.	.	.	.	.
Cc1ccc(COc2ccc(Br)cc2C=NO)cc1	/	/	/	.	/
CCn1cc(C=NNC(=O)c2cc(-c3ccccc3OC)nc3ccccc23)c(C)n1	/	/	/	.	/
Cc1ccc2c(c1)sc(-c1ccc(N(C)C)cc1)[n+]2C	.	.	.	0.324	.
O=C(NNC(=O)c1cc(F)c(F)cc1Cl)c1ccc(NS(=O)(=O)c2cccs2)cc1	.	.	.	.	.
CCN(CC)c1ccc(C(=C2C=CC(=[N+](CC)CC)C=C2)c2ccc(N(CC)CC)cc2)cc1	/	/	.	.	51
COC1C=CO[C@@]2(C)Oc3c(C)c(O)c4c(O)c(c(C=NN5CCN(C6CCCC6)CC5)c(O)c4c3C2=O)NC(=O)C(C)=CC=CC(C)C(O)C(C)C(O)C(C)C(OC(C)=O)C1C (stereo partly specified)	/	/	/	0.0705	/
C=CCNC(=S)NNC(=O)c1ccc(OCCC)cc1	.	.	.	.	.
SMILES	E coli growth-1	AddAB inh	phage Ecoli inh	E coli growth-2	Tat export inh
COc1ccc(C(NC(C)=O)c2cc(Cl)c3cccnc3c2O)cc1OC (stereo unspecified)	.	.	.	/	.
Cc1cccc(-c2nnc(NC(=O)c3ccc(Cl)cc3)o2)c1	.	.	.	0.517	.
O=C1/C(=C/c2cccnc2)Oc2cc(OS(=O)(=O)c3ccccc3)ccc21	.	.	/	.	?
Cc1cc(OCCCCn2ccnc2)cc(C)c1Cl	.	.	.	0.5	.
CC(=O)Oc1ccc(C(=O)Cc2ccccn2)c(O)c1	.	.	.	.	56
CC(=O)NCc1ccc(C(=O)CCl)cc1	.	.	.	0.51	.
CN(C)S(=O)(=O)c1cccc(NC(=S)N/N=C/c2ccc(O)c(O)c2O)c1	/	/	10.9	/	.
CCOc1ccc(S(=O)(=O)N(CC(=O)NN=Cc2cccs2)c2ccc(C)cc2)cc1	/	/	/	.	/
Nc1nc(F)nc2c1ncn2C1OC(CO)C(O)C1O (stereo unspecified)	/	/	/	0.45!	/
CCN1/C(=C\c2ccc3cc(C)ccc3[n+]2CC)Sc2cc(C)c(C)cc21	/	/	.	0.21	.
Cc1nn(C)c(Cl)c1C=NOC(=O)c1ccccc1	/	/	/	.	/
Cc1ccc(Nc2c(-c3ccccn3)nc3cc(C)ccn23)cc1	.	.	.	0.4	.
CCCCN1CCNCC1Cc1ccc(O)cc1 (stereo unspecified)	/	/	/	.	/
CC1=NN(C(N)=S)C(=O)C1N=Nc1ccc(C)c(Br)c1 (stereo unspecified)	13.0	.	.	.	.
CON=CC(C#N)c1ncc(C(F)(F)F)cc1Cl (stereo unspecified)	/	/	/	.	/
Nc1ccn(C2CCC(CO)O2)c(=O)n1 (stereo unspecified)	/	/	/	.	/
Cc1ccc(Nc2c(-c3ccccn3)nc3ccc(C)cn23)cc1	.	.	.	0.46	.
O=C1Nc2ccc(Br)cc2C12NNc1ccccc1O2 (stereo unspecified)	.	.	.	0.432	.
CCN1C(=Cc2ccc3ccccc3[n+]2CC)Sc2cc(C)ccc21	/	/	/	0.36	/
O=C(NCc1ccccc1)c1cc(S(=O)(=O)N2CCCCC2)ccc1N1CCOCC1	.	.	.	0.438	.
CCn1cc(C(=O)OC)c(=O)c2ccc(C)nc21	.	.	.	.	.
O=c1[nH]sc2ccccc12	/	/	.	0.066	.
CCC[C@@H](CN1CCC[C@H]1CN1C(N)=NC[C@H]1C(C)C)N1C[C@@H]([C@H](C)CC)N(CCCC2CCCC2)C1=N	.	.	.	.	.
Cc1ccc2ccc(C(Nc3ccccn3)c3ccccc3)c(O)c2n1 (stereo unspecified)	.	.	.	.	.
Cc1ccc(-n2[nH]c(C)c(C=Nc3ccc(S(=O)(=O)Nc4nccs4)cc3)c2=O)cc1	.	13	/	.	/
SMILES	E coli growth-1	AddAB inh	phage Ecoli inh	E coli growth-2	Tat export inh
Cc1cccc(Nc2nc(NCc3ccco3)c3ccccc3n2)c1	.	.	.	0.432	.
CC1c2cccc(O)c2C(O)=C2C(=O)C3(O)C(O)=C(C(N)=O)C(=O)C(N(C)C)C3C(O)C21 (stereo unspecified)	/	/	/	0.067	/
FC(F)(F)c1cccc(NC(=S)NNC(=S)Nc2cccc(C(F)(F)F)c2)c1	.	.	/	/	/
O=C(NN=C1CCCc2ccccc21)c1ccc([N+](=O)[O-])cc1	/	/	/	.	/
Cc1cc(=O)[nH]c(SCC(=O)Nc2ccc(Br)cc2)c1C#N	.	.	.	0.51	.
Cc1c(OC(C)C(=O)N[C@H](C(=O)O)c2ccccc2)ccc2c3c(c(=O)oc12)CCCC3 (stereo partly specified)	.	.	.	.	.
COc1ccc(C)cc1-n1nnnc1SCC(O)=C(C#N)c1nc2ccccc2[nH]1	/	/	/	.	/
NC(N)=NN=Cc1ccc(OCc2ccc(Cl)cc2Cl)cc1	/	/	/	0.048	/
O=C(Nc1nnc(C2=COCCO2)o1)c1cccc(Br)c1	.	.	.	0.48	.
O=c1cnnc(NN=Cc2c[nH]c3ccccc23)[nH]1	/	/	/	.	/
COC1C=CO[C@@]2(C)Oc3c(C)c(O)c4c(O)c(c(C=NN5CCN(C)CC5)c(O)c4c3C2=O)NC(=O)C(C)=CC=CC(C)C(O)C(C)C(O)C(C)C(OC(C)=O)C1C (stereo partly specified)	/	/	/	0.074	/
CCOC1OC(C(=O)NCc2ccccc2)=CC(C2CC2)C1CCCO (stereo unspecified)	/	/	/	.	/
COc1cccc(C=NNC(=O)Cn2nnc3ccccc32)c1O	/	/	/	.	/
